Hit rate of the full screen: of about 16,000 compounds, about 5,100 (32%) were called active. Inconclusive results (about 25%) are left out. Calls come from the whole dose curve; as a rule, active = well fitted curve in the direction sought with a large enough effect; inconclusive = small, poorly fitted or top-dose-only effect, or effect the other way; inactive = no such curve, though single readings can be large or run the other way. The list shows a part of the results.
biological target: Cytochrome P450 3A4 (Homo sapiens) (UniProt P08684); experiment: Cytochrome panel assay with activity outcomes; settings: recombinant CYP, pro-luciferin dealkylation, luminescence, p450-cyp3a4; series mostly up to 57.1 µM; activity, negative = inhibition: at the top concentration
Sequence (P08684 whole entry, looked up): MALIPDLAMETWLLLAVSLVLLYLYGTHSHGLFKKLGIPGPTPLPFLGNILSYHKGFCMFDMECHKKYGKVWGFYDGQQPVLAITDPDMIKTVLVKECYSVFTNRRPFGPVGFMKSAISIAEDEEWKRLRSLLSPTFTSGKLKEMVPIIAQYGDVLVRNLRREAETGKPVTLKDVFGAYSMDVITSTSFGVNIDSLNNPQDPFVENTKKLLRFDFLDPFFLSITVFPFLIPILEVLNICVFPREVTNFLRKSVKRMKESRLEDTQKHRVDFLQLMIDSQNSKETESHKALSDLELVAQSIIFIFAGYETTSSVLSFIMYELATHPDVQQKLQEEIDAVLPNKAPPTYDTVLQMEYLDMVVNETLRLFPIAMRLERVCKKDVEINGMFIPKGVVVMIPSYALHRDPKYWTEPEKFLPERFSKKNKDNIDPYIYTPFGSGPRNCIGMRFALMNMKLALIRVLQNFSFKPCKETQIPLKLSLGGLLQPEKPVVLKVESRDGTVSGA
% is set by controls: 0 for no effect and ±100 for the full control effect.

Row | Structure (SMILES) | AC50 | activity, negative = inhibition
1 | CCc1cc2c(=O)c(-c3cnn(-c4ccccc4)c3)coc2c(CN2CCOCC2)c1O |  | 12.2% [at 11.4 µM] (inactive)
2 | Clc1ccccc1-c1nc(NCc2cccs2)c2ccccc2n1 | 6.31 µM (active) | 
3 | CC(C)C(NC(=O)OCc1ccccc1)C(=O)O (configuration not stated) |  | 2.93% (inactive)
4 | COc1ccc(O[C@H]2C=C[C@@H](c3ccccc3)O[C@@H]2CO/N=C(\C)CCN2CCCc3nc(C)c(C)cc32)cc1 | 3.16 µM (active) | 
5 | O=c1c2ccccc2ncn1CCCSc1ccccc1 |  | -8.34% (inactive)
6 | COC(=O)CN(c1ccccn1)S(=O)(=O)c1ccccc1 |  | -3.69% (inactive)
7 | Cc1nnc(NC(=O)c2cccc(NC(=O)C(C)C)c2)s1 |  | 1.57% (inactive)
8 | COc1cc(/C=C(\C#N)C(=O)NCC2CCCO2)c([N+](=O)[O-])cc1OC (configuration not stated) |  | 12.9% (inactive)
9 | CC(C)CC(C(=O)NCC1CCCO1)N(C(=O)Cn1nnc(-c2ccc(F)cc2)n1)c1cccc(C(F)(F)F)c1 (configuration not stated) | 10 µM (active) | 
10 | Cc1nc(NC(=O)c2ccccc2)sc1-c1csc(Nc2ccc(F)cc2)n1 | 10 µM (active) | 
11 | COc1cccc(-c2cncnc2N(C)Cc2ccco2)c1 | 2.51 µM (active) | 
12 | CN1CCC(=NNC(=O)CSCc2ccccc2)CC1 | 17.8 µM (active) | 
13 | CCOc1ccc(C(=O)O)cc1OC |  | -28.9% (inactive)
14 | Cc1cc(C(=O)CSc2nnc(-c3ccccc3)o2)c(C)n1CC1COc2ccccc2O1 (configuration not stated) | 2.24 µM (active) | 
15 | CN(C)CC(CN(C)C)c1ccccn1 |  | -2.93% [at 11.4 µM] (inactive)
16 | Cc1ccc(NC(=O)CCC(=O)NNC(=O)c2ccco2)cc1C |  | -4.43% [at 2.29 µM] (inactive)
17 | CCn1c(CC(=O)Nc2ccc(C)cc2)nnc1SCC(=O)NCCc1ccccc1 | 10 µM (active) | 
18 | O=C(CON1C(=O)c2ccccc2C1=O)c1ccccc1 |  | -17.5% [at 11.4 µM] (inactive)
19 | COc1ccc(-n2c(=O)c(-c3cccs3)nc3cncnc32)cc1 |  | -28.3% (inactive)
20 | CCOC(=O)C1=C(C)NC(=O)NC1c1ccoc1 (configuration not stated) |  | 15% [at 2.29 µM] (inactive)
21 | O=C(Nc1c[nH]c(=O)[nH]c1=O)Oc1ccccc1 |  | -22.1% [at 11.4 µM] (inactive)

Row | Structure (SMILES) | AC50 | activity, negative = inhibition
22 | CCNCCCNCCCNCCCNCC |  | -3.22% (inactive)
23 | Cc1n[nH]c(=O)[nH]c1=O |  | -9.3% [at 25.6 µM] (inactive)
24 | Cc1ccc(N(C(=O)c2csnn2)C(C(=O)NC(C)(C)C)c2cccs2)cc1 (configuration not stated) | 7.08 µM (active) | 
25 | N#Cc1c(Cl)cccc1-n1ccnc1 | 1 µM (active) | 
26 | COCC(=O)N1CCC[C@@]2(CCN(C(=O)Nc3ccccc3)C2)C1 |  | -21.6% (inactive)
27 | C[C@@H]1c2cccc(O)c2C(O)=C2C(=O)[C@@]3(O)C(O)=C(C(N)=O)C(=O)[C@@H](N(C)C)[C@@H]3[C@@H](O)[C@@H]21 | inactive | 
28 | CCOC(=O)c1c(NC(=O)/C=C/c2ccc3c(c2)OCO3)sc(C)c1CC | 5.01 µM (active) | 
29 | O=C(NCc1ccc(F)cc1)C(c1ccncc1)N(C(=O)c1csnn1)C1CC1 (configuration not stated) | 2 µM (active) | 
30 | CCN(CC)CCCNC(=O)C1CCC(=O)N(c2ccc(OC)cc2)C1c1ccc(F)cc1 (configuration not stated) | 15.8 µM (active) | 
31 | O=C(CCN1C(=O)c2cccc3cccc(c23)C1=O)N1CCN(Cc2ccc3c(c2)OCO3)CC1 | 1 µM (active) | 
32 | CC(C)(C)N1C(=O)[C@H]2[C@H]3[C@H](O)[C@H](O)C/C(=N/NC(=O)OCc4ccccc4)[C@@H]3CC[C@@H]2C1=O |  | -15% [at 11.4 µM] (inactive)
33 | FC(F)(F)c1ccccc1-c1nccc(NCCN2CCOCC2)n1 | 15.8 µM (active) | 
34 | CCOC(=O)c1c(C)[nH]c(C(=O)OCC(=O)NC2CCS(=O)(=O)C2)c1C (configuration not stated) |  | -4.72% (inactive)
35 | C=C(C)COc1ccc(-c2n[nH]c(C)c2-c2ccc(OC)cc2)c(O)c1 | 10 µM (active) | 
36 | COc1cccc(NC(=S)N(CCc2nc3cc(C)c(C)cc3[nH]2)Cc2cccnc2)c1 | 2.51 µM (active) | 
37 | Cc1c(NC(=O)CN2CCN(c3ccccc3)CC2)c(=O)n(-c2ccccc2)n1C |  | -14.6% (inactive)
38 | COc1ccc(CC(=O)Nc2ccc(-c3nnc(-c4ccccc4)o3)cc2)cc1 |  | 7.9% (inactive)
39 | O=C(c1nn(Cc2ccccc2)c(=O)c2ccccc12)N1CCN(C/C=C/c2ccccc2)CC1 | 2.24 µM (active) | 
40 | CCN1CCN(CCC(=O)Nc2cccc(OC)c2)CC1 |  | -11.5% (inactive)
41 | COc1ccc(NC(=O)c2cc(-c3cccnc3)nc3ccc(C)cc23)cc1OC | 1.41 µM (active) | 
42 | C/C(=N\Nc1ccc([N+](=O)[O-])cc1)c1cccc(N)c1 | 3.55 µM (active) | 

Row | Structure (SMILES) | AC50 | activity, negative = inhibition
43 | COc1ccccc1-c1cncnc1Nc1ccc(F)cc1 | 0.158 µM (active) | 
44 | COc1ccccc1C1(CC(=O)Nc2nccs2)CCOC(C(C)C)C1 (configuration not stated) | 6.31 µM (active) | 
45 | CN(C)Cc1cc(C(F)(F)F)ccc1C(O)(c1ccccc1)c1ccccc1 | 0.794 µM (active) | 
46 | COc1ccccc1CNc1ccnc(-c2cccc(C#N)c2)n1 | 3.98 µM (active) | 
47 | CC(=O)c1cccc(NC(=O)c2csc(-n3nc(C)cc3C(F)(F)F)n2)c1 | 10 µM (active) | 
48 | CCCC[C@@H]1C[C@H]1C(NC(=O)Cc1ccccc1)c1ccc(Cl)cc1 (some centres not stated) | 2.51 µM (active) | 
49 | Cc1ccc(C)c(NC(=S)N(CCc2nc3cc(C)c(C)cc3[nH]2)Cc2cccnc2)c1 | 2.51 µM (active) | 
50 | O=C(Cc1csc(Nc2nc(=S)[nH]c3ccccc23)n1)NCc1cccc(Cl)c1 | 1.78 µM (active) | 
51 | O=C(CC(=O)NN=C1CCCC1)NCCc1ccccc1 |  | 4.31% [at 2.29 µM] (inactive)
52 | Cc1ccc(C(=O)Nc2cc3c(oc2=O)CCCC3=O)cc1 |  | -13.6% (inactive)
53 | COc1cc(C(=O)NCc2cccc3ccccc23)cc(Cl)c1OC | 10 µM (active) | 
54 | Cc1ccc2nc(-c3ccc(NC(=O)c4ccc(N)cc4)c(S(=O)(=O)O)c3)sc2c1 |  | -13.7% [at 11.4 µM] (inactive)
55 | CC(=O)OC[C@@H]1O[C@H](C/C=N\OC[C@@H](C)[C@H](OCc2ccccc2)C(C)C)C=C[C@@H]1OC(C)=O |  | -18.2% [at 11.4 µM] (inactive)
56 | CCc1nc(SCC(=O)N2CCCc3ccccc32)c2oc3ccccc3c2n1 | 15.8 µM (active) | 
57 | CC(C)NC(=O)C1CC(=O)N(c2ccc(F)c(Cl)c2)C1 (configuration not stated) |  | 5.88% [at 2.29 µM] (inactive)
58 | Cc1ccccc1C(=O)NNC(=O)c1ccoc1C |  | -11.1% (inactive)
59 | CCCCOc1ccc(C(=O)N/C(=C\c2ccc(OC)cc2)C(=O)OCc2ccco2)cc1 | 3.98 µM (active) | 
60 | O=C(CSc1nnc(CNc2ccccc2)o1)N1CCCc2ccccc21 | 8.91 µM (active) | 
61 | Cc1ccc(-c2nn(-c3ccccc3)cc2/C=N/NS(=O)(=O)c2ccccc2)cc1 |  | -20.9% [at 2.29 µM] (inactive)
62 | O=C(/C=C/c1cc2c(cc1Br)OCO2)NCc1ccc(Cl)cc1 | 2.51 µM (active) | 

From PubChem BioAssay AID1851 (National Center for Advancing Translational Sciences (NCATS), 2009)
